Consider 1 sequence from paper PMC7862700, “An all-to-all approach to the identification of sequence-specific readers for epigenetic DNA modifications on cytosine”.

Assay in all cases: DAPPL (digital affinity profiling via proximity ligation, sequencing); 10 mM Tris-HCl pH 7.5, 50 mM NaCl, 1 mM DTT, 4% glycerol, room temperature, 30 min; GST-TFs on glutathione beads, 16-mer random dsDNA library, 0.1% formaldehyde crosslink after washing; high values mean tight binding
One experiment concerns the target T1, FEV (Homo sapiens, UniProt Q99581 1-238).
T1 sequence: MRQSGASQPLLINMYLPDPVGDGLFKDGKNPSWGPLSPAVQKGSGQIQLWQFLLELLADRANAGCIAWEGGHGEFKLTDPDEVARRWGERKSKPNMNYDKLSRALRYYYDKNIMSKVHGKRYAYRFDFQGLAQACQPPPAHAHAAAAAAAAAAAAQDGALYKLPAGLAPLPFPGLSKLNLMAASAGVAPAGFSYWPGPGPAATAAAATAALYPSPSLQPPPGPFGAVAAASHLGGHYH
Conditions: protein: recombinant; tags: N-terminal GST; dsDNA, one strand shown. The gist of the method: (§1)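 GST fusions of human transcription factors were expressed in yeast and captured with glutathione beads. Once given DNA barcodes and pooled alongside a tag-only sample, they were incubated for 30 min at room temperature with 200 nmole of a random double-stranded 16-mer DNA library in Tris/NaCl/DTT/glycerol buffer, then washed, crosslinked (0.1% formaldehyde), proximity-ligated, PCR-amplified and sequenced on an Illumina NextSeq500. The binding signal of each hexamer is its read frequency for a factor divided by its frequency for the tag-only sample.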

For another experiment, the target named is ETV5 (Homo sapiens, UniProt P41161 1-510). Conditions: protein: recombinant; tags: N-terminal GST; dsDNA, one strand shown. The gist of the method: as §1
Sequence of ETV5 (P41161 whole entry): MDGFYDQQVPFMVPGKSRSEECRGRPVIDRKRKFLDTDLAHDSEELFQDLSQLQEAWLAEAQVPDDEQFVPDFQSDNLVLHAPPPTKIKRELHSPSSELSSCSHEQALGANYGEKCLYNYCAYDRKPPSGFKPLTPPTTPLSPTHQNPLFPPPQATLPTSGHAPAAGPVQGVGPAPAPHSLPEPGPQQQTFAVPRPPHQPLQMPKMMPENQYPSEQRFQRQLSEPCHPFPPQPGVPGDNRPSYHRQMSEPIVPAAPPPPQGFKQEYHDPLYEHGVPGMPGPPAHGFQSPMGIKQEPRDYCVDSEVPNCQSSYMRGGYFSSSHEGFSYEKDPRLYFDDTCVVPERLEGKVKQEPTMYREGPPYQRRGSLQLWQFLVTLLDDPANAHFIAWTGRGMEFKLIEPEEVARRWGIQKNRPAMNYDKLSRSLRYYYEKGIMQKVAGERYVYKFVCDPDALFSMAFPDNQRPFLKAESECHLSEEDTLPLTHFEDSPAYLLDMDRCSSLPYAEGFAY
For the next experiment, the target named is HSF1 (Homo sapiens, UniProt Q00613 1-529). Conditions: protein: recombinant; tags: N-terminal GST; chain copies: 3; dsDNA, one strand shown. In short, it runs like this: as §1
Sequence of HSF1 (Q00613 whole entry): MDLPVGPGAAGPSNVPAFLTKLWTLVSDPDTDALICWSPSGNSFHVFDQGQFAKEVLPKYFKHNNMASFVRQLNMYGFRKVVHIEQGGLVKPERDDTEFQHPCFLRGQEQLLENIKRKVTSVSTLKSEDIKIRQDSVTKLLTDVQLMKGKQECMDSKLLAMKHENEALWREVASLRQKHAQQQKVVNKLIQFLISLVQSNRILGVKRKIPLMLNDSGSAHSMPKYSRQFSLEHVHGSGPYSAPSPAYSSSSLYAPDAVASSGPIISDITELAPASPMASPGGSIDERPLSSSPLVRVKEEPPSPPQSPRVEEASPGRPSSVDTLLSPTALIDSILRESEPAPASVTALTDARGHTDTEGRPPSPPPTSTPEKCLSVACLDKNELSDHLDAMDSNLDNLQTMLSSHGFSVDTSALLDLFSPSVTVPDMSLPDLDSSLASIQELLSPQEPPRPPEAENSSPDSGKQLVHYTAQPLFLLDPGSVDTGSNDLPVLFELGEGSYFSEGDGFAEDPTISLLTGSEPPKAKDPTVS
The target in the next experiment is T2, SPIC (Homo sapiens, UniProt Q8N5J4 1-248).
T2 sequence: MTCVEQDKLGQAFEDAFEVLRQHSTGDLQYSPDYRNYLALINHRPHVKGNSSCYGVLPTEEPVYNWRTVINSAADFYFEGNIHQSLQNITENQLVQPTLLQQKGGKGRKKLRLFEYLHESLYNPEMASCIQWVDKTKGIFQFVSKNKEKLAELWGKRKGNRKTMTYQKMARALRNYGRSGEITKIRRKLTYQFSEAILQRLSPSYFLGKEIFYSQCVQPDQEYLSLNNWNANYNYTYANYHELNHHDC
Conditions: protein: recombinant; tags: N-terminal GST; dsDNA, one strand shown. The gist of the method:
as §1

The next experiment deals with ELF4 (Homo sapiens, UniProt Q99607 1-663). Conditions: protein: recombinant; tags: N-terminal GST; dsDNA, one strand shown. The gist of the method: as §1
Sequence of ELF4 (Q99607 whole entry): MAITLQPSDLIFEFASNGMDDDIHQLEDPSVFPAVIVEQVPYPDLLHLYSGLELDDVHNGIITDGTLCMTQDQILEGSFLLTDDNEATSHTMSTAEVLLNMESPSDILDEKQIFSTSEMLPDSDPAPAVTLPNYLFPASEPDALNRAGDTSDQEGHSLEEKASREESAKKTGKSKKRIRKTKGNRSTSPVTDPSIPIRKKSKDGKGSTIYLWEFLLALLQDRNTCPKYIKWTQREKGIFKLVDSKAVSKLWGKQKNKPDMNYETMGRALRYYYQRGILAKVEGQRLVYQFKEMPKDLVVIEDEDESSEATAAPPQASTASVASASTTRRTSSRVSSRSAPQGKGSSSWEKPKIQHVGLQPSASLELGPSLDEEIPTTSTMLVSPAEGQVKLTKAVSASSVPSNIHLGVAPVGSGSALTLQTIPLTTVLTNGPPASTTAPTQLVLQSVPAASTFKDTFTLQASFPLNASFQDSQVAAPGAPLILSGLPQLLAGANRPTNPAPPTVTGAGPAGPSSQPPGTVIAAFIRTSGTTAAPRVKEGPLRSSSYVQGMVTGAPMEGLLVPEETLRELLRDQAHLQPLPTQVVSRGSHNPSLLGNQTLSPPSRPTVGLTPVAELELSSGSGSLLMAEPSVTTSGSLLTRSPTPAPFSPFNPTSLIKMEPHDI
A further experiment addresses T3, ELK4 (Homo sapiens, UniProt P28324-2 1-405).
T3 sequence: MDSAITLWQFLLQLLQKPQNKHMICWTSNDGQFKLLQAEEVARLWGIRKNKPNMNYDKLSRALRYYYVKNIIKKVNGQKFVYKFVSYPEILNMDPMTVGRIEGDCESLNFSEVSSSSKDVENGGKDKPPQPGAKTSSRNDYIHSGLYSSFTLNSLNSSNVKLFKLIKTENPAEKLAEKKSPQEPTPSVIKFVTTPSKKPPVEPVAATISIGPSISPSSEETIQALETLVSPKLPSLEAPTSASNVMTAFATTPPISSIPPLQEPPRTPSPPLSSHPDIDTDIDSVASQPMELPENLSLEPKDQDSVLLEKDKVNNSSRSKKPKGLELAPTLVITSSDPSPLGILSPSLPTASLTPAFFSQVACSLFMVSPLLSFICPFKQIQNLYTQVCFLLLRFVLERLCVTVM
Conditions: protein: recombinant; tags: N-terminal GST; dsDNA, one strand shown. The gist of the method:
as §1

Another experiment deals with T4, ETV2 (Homo sapiens, UniProt O00321 1-342).
T4 sequence: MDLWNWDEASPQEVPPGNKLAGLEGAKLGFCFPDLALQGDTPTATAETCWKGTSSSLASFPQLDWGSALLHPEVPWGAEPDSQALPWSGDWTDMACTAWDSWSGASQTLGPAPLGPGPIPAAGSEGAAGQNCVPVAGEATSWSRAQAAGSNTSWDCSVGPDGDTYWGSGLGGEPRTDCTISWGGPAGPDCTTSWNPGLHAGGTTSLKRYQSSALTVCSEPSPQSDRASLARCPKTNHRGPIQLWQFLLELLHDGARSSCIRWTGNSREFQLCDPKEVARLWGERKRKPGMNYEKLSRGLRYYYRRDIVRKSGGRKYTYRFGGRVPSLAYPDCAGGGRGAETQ
Conditions: protein: recombinant; tags: N-terminal GST; dsDNA, one strand shown. The gist of the method:
as §1

The target in another experiment is T5, ELF3 (Homo sapiens, UniProt P78545 1-371).
T5 sequence: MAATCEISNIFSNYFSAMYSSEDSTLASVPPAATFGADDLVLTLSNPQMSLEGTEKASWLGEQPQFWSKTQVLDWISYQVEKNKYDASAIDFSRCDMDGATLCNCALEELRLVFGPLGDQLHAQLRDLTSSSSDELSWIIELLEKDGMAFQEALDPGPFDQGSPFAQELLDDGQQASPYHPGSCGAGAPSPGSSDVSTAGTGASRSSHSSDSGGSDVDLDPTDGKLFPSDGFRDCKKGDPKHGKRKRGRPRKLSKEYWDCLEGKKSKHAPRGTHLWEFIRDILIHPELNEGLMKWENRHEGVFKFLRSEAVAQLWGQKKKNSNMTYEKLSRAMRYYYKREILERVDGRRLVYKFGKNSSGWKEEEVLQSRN
Conditions: protein: recombinant; tags: N-terminal GST; dsDNA, one strand shown. The gist of the method: as §1

A further experiment has as its target CRX (Homo sapiens, UniProt O43186 1-299). Conditions: protein: recombinant; tags: N-terminal GST; dsDNA, one strand shown. In short, it runs like this: as §1
A further experiment deals with ETV1 (Homo sapiens, UniProt P50549 1-477). Conditions: protein: recombinant; tags: N-terminal GST; dsDNA, one strand shown. The gist of the method:
as §1

The target of another experiment is T6, ERF (Homo sapiens, UniProt P50548 1-548).
T6 sequence: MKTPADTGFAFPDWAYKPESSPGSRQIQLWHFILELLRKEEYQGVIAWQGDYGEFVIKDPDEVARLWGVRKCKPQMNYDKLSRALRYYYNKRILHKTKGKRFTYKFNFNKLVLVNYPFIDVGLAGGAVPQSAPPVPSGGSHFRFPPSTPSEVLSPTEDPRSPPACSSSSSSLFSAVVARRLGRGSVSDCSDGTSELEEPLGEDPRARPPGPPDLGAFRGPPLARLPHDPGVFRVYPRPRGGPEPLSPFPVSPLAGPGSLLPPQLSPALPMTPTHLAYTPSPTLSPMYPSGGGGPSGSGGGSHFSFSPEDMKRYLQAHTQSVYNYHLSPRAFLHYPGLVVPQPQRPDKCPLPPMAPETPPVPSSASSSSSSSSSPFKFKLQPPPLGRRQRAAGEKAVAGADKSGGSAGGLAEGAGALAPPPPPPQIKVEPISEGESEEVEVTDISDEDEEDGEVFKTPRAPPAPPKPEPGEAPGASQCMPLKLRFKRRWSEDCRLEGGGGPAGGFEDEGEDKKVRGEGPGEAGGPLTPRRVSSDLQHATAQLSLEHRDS
Conditions: protein: recombinant; tags: N-terminal GST; dsDNA, one strand shown. The gist of the method:
as §1

Another experiment deals with T7, ETV3L (Homo sapiens, UniProt Q6ZN32 1-361).
T7 sequence: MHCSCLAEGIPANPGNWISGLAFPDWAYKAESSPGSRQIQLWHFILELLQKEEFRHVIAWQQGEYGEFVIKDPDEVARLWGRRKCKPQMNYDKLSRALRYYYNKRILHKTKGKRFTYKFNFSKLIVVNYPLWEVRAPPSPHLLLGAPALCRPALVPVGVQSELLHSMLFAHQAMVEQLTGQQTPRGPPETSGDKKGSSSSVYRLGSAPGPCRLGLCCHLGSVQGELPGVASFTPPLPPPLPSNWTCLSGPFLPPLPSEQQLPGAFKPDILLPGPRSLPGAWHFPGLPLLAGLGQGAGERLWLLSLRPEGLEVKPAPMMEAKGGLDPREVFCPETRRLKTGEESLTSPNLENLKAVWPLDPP
Conditions: protein: recombinant; tags: N-terminal GST; dsDNA, one strand shown. In short, it runs like this:
as §1

The target in a further experiment is T8, ETS2 (Homo sapiens, UniProt P15036 1-469).
T8 sequence: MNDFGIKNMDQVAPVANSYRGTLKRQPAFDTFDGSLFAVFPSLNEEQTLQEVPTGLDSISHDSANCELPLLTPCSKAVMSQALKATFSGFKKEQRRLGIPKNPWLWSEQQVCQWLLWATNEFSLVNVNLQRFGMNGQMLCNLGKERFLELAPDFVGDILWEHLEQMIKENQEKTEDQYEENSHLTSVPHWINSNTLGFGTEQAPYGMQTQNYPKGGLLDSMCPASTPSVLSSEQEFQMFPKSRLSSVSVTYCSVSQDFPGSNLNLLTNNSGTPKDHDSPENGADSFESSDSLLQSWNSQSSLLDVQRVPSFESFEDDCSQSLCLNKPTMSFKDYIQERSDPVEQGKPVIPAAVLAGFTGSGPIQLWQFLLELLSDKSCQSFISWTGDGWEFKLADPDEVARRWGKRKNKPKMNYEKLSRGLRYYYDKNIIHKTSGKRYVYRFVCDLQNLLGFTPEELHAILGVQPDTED
Conditions: protein: recombinant; tags: N-terminal GST; dsDNA, one strand shown. The gist of the method:
as §1

A further experiment concerns the target T9, SPDEF (Homo sapiens, UniProt O95238 1-335).
T9 sequence: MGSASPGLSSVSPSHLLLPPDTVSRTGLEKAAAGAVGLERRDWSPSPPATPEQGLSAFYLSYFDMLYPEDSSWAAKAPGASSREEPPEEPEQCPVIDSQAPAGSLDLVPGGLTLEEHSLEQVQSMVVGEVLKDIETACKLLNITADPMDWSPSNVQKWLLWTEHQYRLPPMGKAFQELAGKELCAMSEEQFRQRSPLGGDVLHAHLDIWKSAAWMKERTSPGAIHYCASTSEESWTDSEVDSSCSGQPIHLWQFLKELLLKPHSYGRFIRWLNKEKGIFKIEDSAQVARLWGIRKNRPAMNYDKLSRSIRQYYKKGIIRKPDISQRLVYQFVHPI
Conditions: protein: recombinant; tags: N-terminal GST; dsDNA, one strand shown. In short, it runs like this:
as §1

The next experiment concerns the target T10, ETV7 (Homo sapiens, UniProt Q9Y603 1-341).
T10 sequence: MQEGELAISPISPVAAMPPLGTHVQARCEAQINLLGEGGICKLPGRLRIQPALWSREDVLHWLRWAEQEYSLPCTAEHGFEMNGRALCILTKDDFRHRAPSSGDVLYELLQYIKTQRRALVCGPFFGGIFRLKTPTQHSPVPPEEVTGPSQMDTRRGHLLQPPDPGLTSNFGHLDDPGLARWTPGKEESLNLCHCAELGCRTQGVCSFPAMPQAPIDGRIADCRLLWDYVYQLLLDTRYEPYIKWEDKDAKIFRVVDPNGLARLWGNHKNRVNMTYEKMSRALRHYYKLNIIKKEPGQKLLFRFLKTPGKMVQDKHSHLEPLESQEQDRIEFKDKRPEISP
Conditions: protein: recombinant; tags: N-terminal GST; dsDNA, one strand shown. The gist of the method: as §1

The target in another experiment is T11, ELF5 (Homo sapiens, UniProt Q9UKW6-2 1-255).
T11 sequence: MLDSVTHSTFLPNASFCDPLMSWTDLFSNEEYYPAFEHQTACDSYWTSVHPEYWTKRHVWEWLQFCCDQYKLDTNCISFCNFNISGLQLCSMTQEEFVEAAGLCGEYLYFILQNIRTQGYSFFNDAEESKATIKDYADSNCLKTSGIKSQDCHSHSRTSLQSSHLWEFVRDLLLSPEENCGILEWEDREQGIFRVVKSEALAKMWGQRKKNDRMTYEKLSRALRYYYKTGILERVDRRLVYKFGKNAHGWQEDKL
Conditions: protein: recombinant; tags: N-terminal GST; dsDNA, one strand shown. In short, it runs like this: as §1

The target of the next experiment is T12, ETV3 (Homo sapiens, UniProt P41162-2 1-143).
T12 sequence: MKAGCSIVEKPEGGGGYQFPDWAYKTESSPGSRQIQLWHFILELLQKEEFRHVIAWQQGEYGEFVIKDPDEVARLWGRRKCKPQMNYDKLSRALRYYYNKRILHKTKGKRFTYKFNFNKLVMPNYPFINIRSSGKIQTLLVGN
Conditions: protein: recombinant; tags: N-terminal GST; dsDNA, one strand shown. In short, it runs like this: as §1

The target in another experiment is ETV6 (Homo sapiens, UniProt P41212 1-452). Conditions: protein: recombinant; tags: N-terminal GST; dsDNA, one strand shown. In short, it runs like this:
as §1

Sequence of ETV1 (P50549 whole entry): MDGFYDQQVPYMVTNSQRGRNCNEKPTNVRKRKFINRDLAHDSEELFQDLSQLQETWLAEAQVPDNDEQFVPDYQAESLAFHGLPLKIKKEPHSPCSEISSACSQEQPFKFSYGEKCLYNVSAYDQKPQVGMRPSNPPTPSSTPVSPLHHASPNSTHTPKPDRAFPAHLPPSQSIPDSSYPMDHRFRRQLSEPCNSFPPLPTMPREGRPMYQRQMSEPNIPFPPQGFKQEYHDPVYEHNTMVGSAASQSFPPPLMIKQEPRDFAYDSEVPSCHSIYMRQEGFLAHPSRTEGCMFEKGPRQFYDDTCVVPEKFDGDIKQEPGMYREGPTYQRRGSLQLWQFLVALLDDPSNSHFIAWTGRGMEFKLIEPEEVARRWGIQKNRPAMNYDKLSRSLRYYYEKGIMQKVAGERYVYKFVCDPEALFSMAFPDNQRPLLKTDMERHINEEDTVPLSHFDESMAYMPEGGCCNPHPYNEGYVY
Sequence of CRX (O43186 whole entry): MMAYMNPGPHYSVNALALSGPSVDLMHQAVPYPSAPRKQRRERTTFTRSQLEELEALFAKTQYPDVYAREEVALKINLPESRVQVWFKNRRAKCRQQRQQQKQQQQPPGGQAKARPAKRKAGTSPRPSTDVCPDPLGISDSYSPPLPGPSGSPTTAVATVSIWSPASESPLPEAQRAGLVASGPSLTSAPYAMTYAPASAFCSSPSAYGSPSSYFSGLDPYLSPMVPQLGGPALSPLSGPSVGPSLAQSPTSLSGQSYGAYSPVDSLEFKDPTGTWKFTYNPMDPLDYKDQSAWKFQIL
Sequence of ETV6 (P41212 whole entry): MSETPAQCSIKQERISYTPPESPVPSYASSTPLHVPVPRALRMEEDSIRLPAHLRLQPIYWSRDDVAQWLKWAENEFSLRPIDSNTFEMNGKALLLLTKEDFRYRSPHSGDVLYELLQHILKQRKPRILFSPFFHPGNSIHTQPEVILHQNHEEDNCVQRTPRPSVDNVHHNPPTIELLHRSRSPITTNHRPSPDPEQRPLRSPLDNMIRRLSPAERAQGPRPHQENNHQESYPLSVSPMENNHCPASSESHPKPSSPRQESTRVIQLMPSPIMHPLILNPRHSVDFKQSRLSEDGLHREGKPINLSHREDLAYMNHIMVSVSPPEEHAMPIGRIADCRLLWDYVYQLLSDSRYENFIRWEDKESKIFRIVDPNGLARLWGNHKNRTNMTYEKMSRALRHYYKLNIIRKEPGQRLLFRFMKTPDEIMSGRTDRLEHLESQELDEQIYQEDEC

As for CCTATG, the binding signal with FEV is 1.17 fold enrichment (6-mer frequency, TF over GST control); with ETV5, 1.28 fold enrichment (6-mer frequency, TF over GST control); in the experiment with HSF1 it was 1.05 fold enrichment (6-mer frequency, TF over GST control); in the experiment with SPIC, 1.1 fold enrichment (6-mer frequency, TF over GST control); with ELF4, 1.3 fold enrichment (6-mer frequency, TF over GST control); with ELK4 it was 1.35 fold enrichment (6-mer frequency, TF over GST control). In addition, the binding signal in the experiment with ETV2 was 1.25 fold enrichment (6-mer frequency, TF over GST control); in the experiment with ELF3, 1.52 fold enrichment (6-mer frequency, TF over GST control); with CRX it was 1.02 fold enrichment (6-mer frequency, TF over GST control); in the experiment with ETV1 it was 1.24 fold enrichment (6-mer frequency, TF over GST control); with ERF it was 1.11 fold enrichment (6-mer frequency, TF over GST control); with ETV3L it was 1.21 fold enrichment (6-mer frequency, TF over GST control). The binding signal with ETS2 was 1.19 fold enrichment (6-mer frequency, TF over GST control); with SPDEF it was 1.25 fold enrichment (6-mer frequency, TF over GST control); in the experiment with ETV7 it was 1.27 fold enrichment (6-mer frequency, TF over GST control); with ELF5, 1.16 fold enrichment (6-mer frequency, TF over GST control); in the experiment with ETV3, 1.29 fold enrichment (6-mer frequency, TF over GST control); with ETV6, 1.17 fold enrichment (6-mer frequency, TF over GST control).
